Compounds with a hit are over-represented: about 1.8% of the library has one in this group of screens.
Mito fusion yeast = qHTS Assay for Small Molecule Inhibitors of Mitochondrial Division or Activators of Mitochondrial Fusion; S. cerevisiae fusion-defective mutant growth rescue, CellTiterGlo 48 h; Potency, µM (highest dose often 46.1 µM), hits mostly activators; 320,000 tested, 0.23% active; AID 485298, 2010; also: nearly all actives have a fitted effect of over 45% in size
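Compounds are tested for their ability to restore growth of mitochondrial fusion-defective yeast strains at non-permissive 37C in YPEG medium over 48 hours. Viability is quantified by luciferase luminescence.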
AT treatment = qHTS Assay for Identifying a Potential Treatment of Ataxia-Telangiectasia; 320,000 tested, 0.19% active; Potency, µM (series often up to 57.5 µM), actives largely listed as activators; F2112 A-T fibroblasts, KAP-1 phosphorylation AlphaLISA; neocarzinostatin DNA damage 30 min before lysis; also: nearly all actives have a fitted effect of over 45% in size
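hTERT-immortalized A-T patient fibroblasts (F2112), 500 cells/well in OPTI-MEM, 1% FBS, got compounds for 60 min, then NCS for 30 min at 37C. Lysates were then assayed for phospho-KAP-1 by AlphaLISA (anti-pKAP1 donor, anti-KAP1 acceptor beads), 6 hr at 25C.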
GRP78 ERSR act = qHTS for Inducers of the Endoplasmic Reticulum Stress Response (ERSR) in Human Glioma: qHTS. U87-MG GRP78 promoter luciferase reporter, 16 h. AID 602332, 2012. 420,000 tested, 0.02% active. Potency, µM, most hits filed as activators; also: series mostly up to about 76 µM; nearly all actives have a fitted effect of over 35% in size
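ERSR induction read as luciferase luminescence (Bright-Glo, 10 min at room temperature) in stably transfected human U87-MG glioma cells exposed to compounds for 16 h, using GRP78 as sensor.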
MBNL1-CUG inh = qHTS Assay for Inhibitors of MBNL1-poly(CUG) RNA binding. Muscleblind-like protein 1 (Homo sapiens), Q9NR56. TR-FRET MBNL1-His/biotin-(CUG)12 binding, 665/545 ratio. Potency, µM (top dose mostly 57.5 µM), actives largely listed as inhibitors. 280,000 tested, 0.036% active. AID 2675, 2010; active = well fitted inhibition curve with a large enough effect in the signal ratio, with a control signal flat, not every such curve was filed as active; inconclusive = small, poorly fitted or top-dose-only effect, or effect the other way, or a change in a side signal; inactive = no such curve, though single readings can be large or run the other way; the % refers to the signal ratio
Target sequence (Q9NR56 whole entry, looked up): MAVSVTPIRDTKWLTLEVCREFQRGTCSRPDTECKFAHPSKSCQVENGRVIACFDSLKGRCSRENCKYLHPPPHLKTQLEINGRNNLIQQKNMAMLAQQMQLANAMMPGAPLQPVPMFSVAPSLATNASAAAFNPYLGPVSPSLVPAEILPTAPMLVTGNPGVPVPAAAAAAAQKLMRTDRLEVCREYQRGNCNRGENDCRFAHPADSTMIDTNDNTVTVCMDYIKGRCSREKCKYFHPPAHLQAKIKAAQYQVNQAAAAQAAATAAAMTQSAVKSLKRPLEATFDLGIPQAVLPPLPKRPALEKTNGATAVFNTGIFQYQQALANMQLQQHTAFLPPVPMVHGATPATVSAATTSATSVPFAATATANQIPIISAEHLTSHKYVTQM
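MBNL1-His + Biotin-(CUG)12, cpd titration 92 nM–58 uM; Tb anti-His Ab 0.055 ng/ul, SA-XL665 5 nM (final); 60 min RT; ratiometric 665/545 nm, Ex 340 nm; normalized to buffer and full-complex controls.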
TCR activator = Activators of T cell receptors: qHTS campaign. primary human leukocytes, anti-CD3, IL-2 HTRF, 48 h. Potency, µM (series often up to 9.22 µM), actives largely listed as activators. 330,000 tested, under 10 active
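TCR engagement came from a-CD3 beads alone, with compounds added to primary human leukocytes for 48 hr. Secreted IL-2 bridged europium cryptate- and d2-labelled anti-IL-2 antibodies, giving FRET emission at 665nm after 320nm excitation.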
ClpP mod = qHTS Assay for Activators of ClpP. Potency, µM (top dose mostly 57.5 µM). ATP-dependent Clp protease proteolytic subunit (Bacillus subtilis (strain 168)), P80244. purified B. subtilis ClpP, FRET peptide cleavage, 20 min. 340,000 tested, 1.9% active; active = well fitted falling curve with a large enough effect; inconclusive = small, poorly fitted or top-dose-only effect; inactive = no such curve, though single readings can be large or run the other way; also: the source files actives as falling curves though it sought activators and does not explain the sign; nearly all actives have a fitted effect of over 65% in size
Target sequence (P80244 whole entry, looked up): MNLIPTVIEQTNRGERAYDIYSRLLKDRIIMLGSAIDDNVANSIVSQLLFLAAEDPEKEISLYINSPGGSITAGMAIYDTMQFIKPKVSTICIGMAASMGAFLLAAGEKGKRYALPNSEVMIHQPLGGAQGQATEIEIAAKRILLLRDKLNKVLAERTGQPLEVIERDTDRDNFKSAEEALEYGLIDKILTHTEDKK
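ClpP 10 microg/mL final, pH 8 Tris/KCl buffer with BSA, glycerol, Tween-20; compound pinned in; FRET-FV substrate; RT 20 min; Ex320/Em430; ΔFRET vs ADEP 5.8 microM, DMSO, no enzyme.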
MBNL1-CUG FRET = qHTS Assay for Inhibitors of MBNL1-poly(CUG) RNA binding: Initial hit validation from the primary screen; shares compounds with MBNL1-CUG inh; TR-FRET MBNL1-His / biotin-(CUG)12 binding, 60 min; Potency, µM (titrated, usually from 57.6 µM), actives largely listed as inhibitors; 140 tested, 50% active
MBNL1 AlphaScrn = qHTS Assay for Inhibitors of MBNL1-poly(CUG) RNA binding: Initial hit validation in AlphaScreen assay for MBNL1-(CUG)12 binding; shares compounds with MBNL1-CUG inh; AlphaScreen MBNL1-His / biotin-(CUG)12 binding; Potency, µM (top dose mostly 57.7 µM), actives largely listed as inhibitors; 140 tested, 30% active
Menin-MLL HTRF = qHTS Assay for Inhibitors of MBNL1-poly(CUG) RNA binding: Counterscreen HTRF assay; Potency, µM (titrated, usually from 57.6 µM), usual class: inhibitors; 120 tested, 20% active; AID 651843, 2012; shares compounds with MBNL1-CUG inh; His-Menin/biotin-MLL peptide TR-FRET counterscreen
ClpP inh valid = qHTS Assay for Activators of ClpP: Hit Validation of Inhibitors | shares compounds with ClpP mod | purified B. subtilis ClpP, FRET-FV substrate cleavage, 20 min | Potency, µM (highest dose often 57.5 µM), actives largely listed as inhibitors | 470 tested, 40% active | AID 743245, 2014; also: nearly all actives have a fitted effect of over 70% in size
Numbers stand for hits; – = inactive; ? = inconclusive; · = no result shown. Unless noted, calls follow the shape of the dose curve; as a rule, active = well fitted curve in the direction sought with a large enough effect; inconclusive = small, poorly fitted or top-dose-only effect, or another doubt; inactive = no such curve, though single readings can be large; an effect the other way counts as inactive or inconclusive.

SMILES	Mito fusion yeast	AT treatment	GRP78 ERSR act	MBNL1-CUG inh	TCR activator	ClpP mod	ClpP inh valid	others
NC[C@H](O)c1ccc(O)c(O)c1	–	–	–	·	–	–	·	MBNL1-CUG FRET=6.51µM;MBNL1 AlphaScrn=?;Menin-MLL HTRF=?
OC(c1cccnc1)c1ccc2c(c1)CN(Cc1cn(-c3ccccc3)nc1-c1ccccc1)CCO2 (stereo unspecified)	·	·	–	·	·	·	·
CCc1cccc(CC)c1NC(=O)CCS(=O)(=O)c1ccc2c(c1)CCN2C(C)=O	·	·	–	·	·	–	·
Cc1ccc(C)c(Nc2nc3c(S(=O)(=O)c4ccccc4)nnn3c3ccccc23)c1	–	–	–	·	–	–	21.7µM
CC(=O)Nc1ccc(S(=O)(=O)Nc2nc3ccccc3nc2Nc2ccc3ccccc3c2)cc1	–	–	–	–	–	3.5µM	?
CC(C)(C)C1CCc2c(sc(NC(=O)c3ccco3)c2C(N)=O)C1 (stereo unspecified)	–	·	–	–	–	–	31µM
CCc1cc(N2CCOCC2)cc2c1[nH]c1ccccc12	–	–	–	–	·	10µM	17.2µM
COc1ccc2c(c1)CCc1c(C(=O)Nc3cc(C)n(Cc4ccc(Cl)cc4)n3)noc1-2	–	–	–	–	–	–	–
Cc1ccc(-c2nc3ccccc3o2)cc1NC(=O)c1ccc2c(c1)OCO2	–	–	–	–	–	?	·
COC(=O)Nc1csc2c1NC(=O)CCCC2	–	–	–	·	–	·	·	MBNL1-CUG FRET=25.9µM;MBNL1 AlphaScrn=10.3µM;Menin-MLL HTRF=–
O=C(Nc1sc2c(c1C(=O)NC1CCCCC1)CCC2)c1ccco1	–	·	–	–	–	–	?
Cc1cccc(C)c1NC(=O)COC(=O)COc1ccc2c(C)cc(=O)oc2c1	–	–	–	–	–	–	–
O=[N+]([O-])c1nn(-c2ccc3c(c2)OCCO3)n(O)c1=NCc1ccccc1Cl	–	–	–	?	–	–	·
O=c1oc2ccc3ccccc3c2cc1-c1nc2ccccc2o1	·	·	–	·	–	2.51µM	–
Cn1cc(CN2CCN(c3ncccn3)CC2)c(-c2cccc(Cl)c2)n1	–	–	–	–	·	–	–
CN(C)c1ncc2nc(-c3ccc(F)cc3)c(=O)n(CCC#N)c2n1	·	·	–	·	·	·	·
N=C(N)c1ccc(OCCCOc2ccc(C(=N)N)cc2)cc1	·	·	–	·	·	·	·
CC(C)CCNC(=O)COc1ccc2c(c1)C(=O)CC(C)(C)O2	–	–	–	–	–	28µM	15µM
CN(C)S(=O)(=O)Oc1ccccc1C(=O)Nc1cccc(C(F)(F)F)c1	–	–	–	–	–	–	–
c1ccc2nc(-c3ccc(N4CCOCC4)cc3)ccc2c1	–	–	–	–	–	–	–
CN1CCc2c(sc3nc(SCC(N)=O)n(-c4ccc(Cl)cc4)c(=O)c23)C1	–	–	–	?	–	–	·
CNc1nnc(-c2cccc(N(C)C)c2)s1	–	–	–	–	–	–	–
CC(=O)Nc1ccc2c(c1)nc1n2CCSC1	–	·	–	–	·	–	–
Cc1cc(=O)oc2c(CN(CC(C)C)CC(C)C)c(O)ccc12	–	–	–	–	–	–	·
CCOc1ccc(N2CC(C(=O)Nc3ccc(S(=O)(=O)N4CCCCC4)cc3)CC2=O)cc1 (stereo unspecified)	–	–	–	·	–	7.94µM	–
SMILES	Mito fusion yeast	AT treatment	GRP78 ERSR act	MBNL1-CUG inh	TCR activator	ClpP mod	ClpP inh valid	others
CC(=O)NCCCc1ccc(C(=O)COC(=O)CNC(=O)c2ccc3ccccc3c2)cc1	·	·	–	·	·	–	·
Cc1cc(N2CCN(C)CC2)n2cc(-c3ccc(F)cc3)nc2n1	–	–	–	–	–	7.1µM	27µM
COc1ccc(-c2nc(-c3ccccc3)c(-c3cc([N+](=O)[O-])ccc3C)[nH]2)cc1O	–	–	–	–	–	–	·
COc1cc(C(C)=O)ccc1OCCCN1CCC(c2noc3cc(F)ccc23)CC1	·	·	–	·	·	·	·
NC(=O)c1ccc2c(c1)OCCO2	–	–	–	–	–	–	–
CNC[C@H](O)c1ccc(O)c(O)c1	–	–	–	22.4µM	–	–	·	MBNL1-CUG FRET=–;MBNL1 AlphaScrn=–;Menin-MLL HTRF=–
COc1ccc2cc(C(=O)NC3CCCCC3)c(=O)oc2c1	–	–	?	–	–	2.24µM	21.7µM
O=C1CCC[C@@H]2CC(N(Cc3cc4ccccc4s3)c3ccccc3)C[C@@H]3CCN1[C@H]23 (stereo partly specified)	·	·	–	·	·	–	·
Cc1ccc(Cl)cc1NC(=O)CCc1c(C)nc2c3cccnc3nn2c1C	·	·	–	·	·	3.5µM	19µM
CCc1ccc(NS(=O)(=O)c2ccc3[nH]cc(C(=O)N(C)Cc4ccco4)c(=O)c3c2)cc1	–	–	–	–	–	–	·
COC(=O)NCc1cc2cc(Cl)ccc2[nH]1	–	·	–	39.8µM	–	–	·	MBNL1-CUG FRET=–;MBNL1 AlphaScrn=–;Menin-MLL HTRF=–
C/C(=N\NC(=O)c1c(Cl)c(C)nn1C)c1cccc(NC(=O)COc2ccccc2)c1	–	–	–	–	–	–	·
CCN(CCO)C(=O)c1cnn(-c2ncc3c(n2)-c2ccccc2CCC3)c1C1CC1	·	·	–	·	·	·	·
COc1ccccc1-c1nccc(NCc2cccs2)n1	·	·	–	·	·	·	·
COc1cc(C(=O)N/N=C/c2ccc(OC)c(CN3CCN(c4ccc(F)cc4)CC3)c2)ccc1O	–	–	–	31.6µM	–	–	·	MBNL1-CUG FRET=?;MBNL1 AlphaScrn=–;Menin-MLL HTRF=–
O=c1cc(-c2ccco2)oc2ccc(Cl)cc12	–	–	–	–	–	2.8µM	?
Cc1ccc(NC2=CC(=O)c3sc(C)nc3C2=O)cc1	·	·	–	·	·	·	·
